Experimental data: PubChem BioAssay AID488896 (Broad Institute, 2010)
Among all 320,000 compounds or so, about 3,100 (0.97%) were called active. Only a selection was taken, and actives are over-represented in it overall. A number with no mark means an inactive call.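 The calls were made as follows: active = mean replicate inhibition of at least 70% and a set share of replicates each scoring 70 or more; inconclusive = meets just one of the two criteria; inactive = fails both criteria.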

Biological target: Scavenger receptor class B member 1 (Mus musculus) (UniProt Q61009)
Sequence (Q61009 whole entry, looked up): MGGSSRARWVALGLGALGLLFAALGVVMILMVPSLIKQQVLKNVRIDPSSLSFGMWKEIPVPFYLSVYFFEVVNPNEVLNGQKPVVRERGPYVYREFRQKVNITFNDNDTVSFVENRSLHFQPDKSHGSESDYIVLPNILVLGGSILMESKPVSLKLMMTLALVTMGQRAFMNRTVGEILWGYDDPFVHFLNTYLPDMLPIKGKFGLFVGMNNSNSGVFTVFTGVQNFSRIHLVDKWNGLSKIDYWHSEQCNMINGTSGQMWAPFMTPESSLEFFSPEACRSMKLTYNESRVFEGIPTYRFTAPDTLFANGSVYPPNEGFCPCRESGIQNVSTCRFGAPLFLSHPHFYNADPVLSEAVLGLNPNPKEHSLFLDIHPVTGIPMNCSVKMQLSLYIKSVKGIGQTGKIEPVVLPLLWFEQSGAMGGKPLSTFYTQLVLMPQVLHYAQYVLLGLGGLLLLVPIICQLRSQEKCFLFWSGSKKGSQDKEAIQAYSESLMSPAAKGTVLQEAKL
Test: inhibitors of SR-BI mediated HDL lipid uptake, primary screen, ldlA[mSR-BI] cells, fluorescence, single point (AID 488896);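 also: 0% = median of neutral control wells and 100% = median of positive control wells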
Conditions: ldlA[mSR-BI] CHO cells, DiI-HDL uptake fluorescence, 3 h; at 12.5 µM; active compounds read high

Compound | inhibition
O=C(Nc1c[nH]c(=O)[nH]c1=O)OCc1ccccc1 | -8.08%
CCCCC(=O)NC(c1ccc(OC)c(OC)c1)c1ccc2cccnc2c1O (stereo unspecified) | 3.38%
CCOc1ccc(NC(=O)c2ccc(NC(=O)C3CCCO3)cc2)cc1 (stereo unspecified) | 24.7%
CCC(=O)Nc1ccc(C(=O)N2CCN(C(=O)c3ccco3)CC2)cc1 | -9.2%
CC(=O)OCC1(O)CC23CCC4c5ccoc5CCC4(C)C2CCC1C3 (stereo unspecified) | 30.4%
O=C1C(=O)N(c2ccccc2)C(c2ccccc2)C1c1ccccc1 (stereo unspecified) | 3.47%
C(=N/Nc1cc(N2CCOCC2)nc(N2CCOCC2)n1)/c1ccccc1 | 76% (active)
O=S1(=O)CCOC[C@H](Cc2ccccc2)N1Cc1ccccc1Br | -16.4%
O=C1OCC2=C1C(c1ccc(Cl)cc1)c1cc3c(cc1O2)OCO3 (stereo unspecified) | 14%
COc1cc(/C=N/NC(=O)Cc2ccccc2)cc(OC)c1OC | 3.39%
O=C(NNC(=O)c1cc(S(=O)(=O)N2CCCCC2)ccc1Cl)c1ccccc1O | 108% (active)
O=[N+]([O-])c1ccc(C=NN=Cc2ccc([N+](=O)[O-])cc2)cc1 | 27%
CC(=O)Nc1cccc(-c2csc(Nc3cccc(C)n3)n2)c1 | 76.4% (active)
Cc1cccc(NC(=O)c2ccc([N+](=O)[O-])o2)c1 | 0.0135%
CCCCN(C)CCC(=O)Nc1ccc(Cl)cc1 | -5.92%
CCC(=O)c1ccc(OCC(=O)Nc2ccc(N3CCCCC3)cc2)cc1 | 35.5%
O=C(Cc1ccc(NC(=O)C2CCCN(C(=O)CCc3ccccc3)C2)cc1)Nc1ccc(C(=O)N2CCOCC2)cc1 (stereo unspecified) | 58.6%
O=S(=O)(Nc1ccc2ccccc2c1)N1CCCCC1 | 1.03%
O=[N+]([O-])c1cc2ccccc2nc1-c1ccccc1 | -10.5%
Cc1cccc(S(=O)(=O)CC(=O)Nc2nc(-c3ccccc3)cs2)c1 | -18%
CCCCN(C(=O)c1cccc(N2C(=O)c3ccccc3C2=O)c1)c1c(N)n(CCCC)c(=O)[nH]c1=O | 9.37%
COc1ccc(/C=N/Nc2cc(N3CCOCC3)nc(C)n2)c(OC)c1 | 52.8%
COc1ccc(OC)c(-c2csc(NC(=O)C3=NNC(=O)CC3)n2)c1 | 74.1% (active)

Compound | inhibition
O=C(c1cccc(S(=O)(=O)N2CCCCCC2)c1)N1CCN(Cc2ccccc2)CC1 | 19.3%
CCCCNCCS(=O)(=O)NCc1ccccc1 | -2.76%
O=C(CCC(=O)N1CCN(S(=O)(=O)c2ccc(Cl)cc2)CC1)NCc1cccc(C(F)(F)F)c1 | -6.5%
O=C(OC12CC3CC(CC(C3)C1)C2)c1ccc(NCc2cc(O)ccc2O)cc1 | 5.77%
COc1ccc(Cl)cc1NC(=O)c1oc(C)nc1C | 10.4%
COc1ccc2nc(NC(=O)[C@@H]3CCCN3C(=O)c3cccs3)sc2c1 | 14.9%
C=CCn1c(=O)n(C)c2c(=O)n(C)c(=O)n(C)c21 | 1.14%
O=C(NCCc1ccc(F)cc1)c1n[nH]c2ccccc12 | 22.1%
CN1CCOC1c1ccc(C2OCCN2C)cc1 (stereo unspecified) | -6.99%
COc1ccc(-c2c(C)cc3oc(=O)cc(-c4ccccc4)c3c2C)cc1C=O | 75.1% (active)
CCCCN1C(=O)/C(=C2/C=CC=CN2C)SC1=S | 8.97%
COc1ccccc1C(=O)NC(=S)Nc1ccccc1N1CCCCC1 | 49.6%
C=C(C)CNc1cc(S(=O)(=O)N2CCOCC2)ccc1Oc1ccccc1 | 10.5%
O=C1C2C3C=CC(C3)C2C(=O)N1c1ncc([N+](=O)[O-])s1 (stereo unspecified) | -8.82%
S=C(Nc1ccccc1)Nc1ccc2ccccc2c1 | 9.12%
O=C1CC(C(=O)O)NC(=S)N1 (stereo unspecified) | -3.49%
CC[C@]12c3[nH]c4cc(CCC(=O)N(C)C)ccc4c3CCN1C(=O)[C@@H](CC(=O)NCc1ccco1)C[C@@H]2C(=O)N1CCN(C(=O)c2ccco2)CC1 | 2.87%
Cc1ccc(Nc2nc(N3CCOCC3)nc(N3CCOCC3)n2)cc1Cl | 55%
O=c1[nH]c(=S)[nH]c(O)c1/C=C1\C=Nc2ccccc21 | -12.1%
CCOc1ccc(-n2c(O)c(/C=N/Nc3nc(C)cc(C)n3)c3ccccc3c2=O)cc1 | 34.2%
COc1ccc(NC(=O)C2=NNC(=O)CC2)cc1S(=O)(=O)N1CCCCC1 | 12.9%
CCOc1ccc(C(=O)Nc2ccc(S(=O)(=O)NCC3CCCO3)cc2)cc1OCC (stereo unspecified) | 82.5% (active)
Cc1nc2ccccc2c(C(=O)O)c1-c1ccccn1 | -15.2%

Compound | inhibition
CCOc1cc(C=NNC(=O)CCCC(=O)NN=Cc2ccc(O)c(OCC)c2)ccc1O | 7.36%
Cn1c(N)cc(=O)n(C)c1=S | -17.8%
CC1CN(Cc2ccccc2)C(=S)NC1=O (stereo unspecified) | -4.96%
Cc1cccc(-c2nc(Nc3ccc(O)cc3)c3ccccc3n2)c1 | 74.9% (active)
COc1cc(OC)c(C(=O)NNC(=O)c2ccc(NS(=O)(=O)c3cccs3)cc2)cc1OC | -10.6%
COc1ccc(CCN2CC(C(=O)OCC(=O)NCc3ccccc3Cl)CC2=O)cc1OC (stereo unspecified) | -1.72%
O=C1OC(Cc2ccccc2)C(c2ccccc2)C1=O (stereo unspecified) | -5.71%
O=C(CSc1nc2ccccc2[nH]1)N/N=C/C=C\c1ccccc1[N+](=O)[O-] | 4.51%
CCCOC(=O)c1[nH]c2c(c1C)C(=O)CC(c1cccs1)C2 (stereo unspecified) | 59.1%
CC1=CC(C)(C)N(C(=O)CSc2nccn2C)c2cc(C)ccc21 | -2.67%
Cc1csc(NC(=O)Nc2ccccc2[N+](=O)[O-])n1 | 2.45%
CC(C)CN(C(=O)COC(=O)c1ccc(Cl)c(N)c1)c1c(N)n(Cc2ccccc2)c(=O)[nH]c1=O | 21.7%
COc1ccc(Br)cc1C(=O)Nc1cccc(C)c1C | 76.2% (active)
O=C(Nc1ccccc1)c1ccc2c(c1)OCCCO2 | -9.51%
CCOc1ccc(OCCSc2nc3ccccc3n2CC(=O)O)cc1 | 71.7% (active)
CCOc1cc(C(=O)N(Cc2ccccc2)c2ccc(C)cc2)ccc1OCC(=O)N1CCOCC1 | 5.71%
Cc1nn(-c2ccc(F)cc2)c(Cl)c1/C=C(/CCC(=O)O)c1nc2ccccc2s1 | -16%
CS(=O)(=O)c1ccc2nc(NC(=O)c3ccc(Cl)nc3)sc2c1 | 32.9%
CCOc1cc(CN2CCN(C(=O)CC(C)C)CC2)ccc1OC | 1.83%
CN(C)C(=S)N=c1ssc(=S)n1Cc1ccco1 | 0.753%
CCN1CCC(O)(/C=C/c2ccc(C)cc2)C(C(=O)/C=C/c2ccc(C)cc2)C1 (stereo unspecified) | 24.5%
COc1cccc2c1C(=O)c1c(O)c3c(c(O)c1C2=O)CC(O)(C(C)=NNC(=O)c1ccc(Cl)c(Cl)c1)CC3OC1CC(N)C(O)C(C)O1 (stereo unspecified) | 33.2%
O=C(NNc1nc(N2CCCC2)nc(N2CCCC2)n1)c1ccccc1 | -25.2%

Compound | inhibition
Oc1c(Cl)cc(Cl)c(Cl)c1Cc1c(O)c(Cl)cc(Cl)c1Cl | 78.2% (active)
COc1ccc(-c2nnn(CC(=O)N(CCO)C(C(=O)NC3CCCC3)c3ccc(F)cc3)n2)cc1 (stereo unspecified) | 10.5%
COc1cccc(CC(=O)Nc2ccc(-c3csc(C)n3)cc2)c1 | 22%
CC(=O)c1ccc(NC(=O)Nc2ccc([N+](=O)[O-])cc2C)cc1 | 26.8%
CN(C)c1ccc(Nc2c3c4c(cccc4n(C)c2=O)C(=O)c2ccccc2-3)cc1 | 99.9% (active)
Cc1cccc(NC(=O)CSc2nnc(-c3ccco3)o2)c1 | -5.55%
CCCn1c(C(O)c2ccc(OCC)cc2)nc2ccccc21 (stereo unspecified) | 14%
CCCCN1C(=O)/C(=C/C=C2/C=Cc3ccccc3N2CC)SC1=S | 146% (active)
O=C(Nc1ccc(NC(=O)c2ccc3c(c2)OCO3)cc1)c1cccc(Cl)c1 | -14.8%
COc1cccc(/C=C2/SC(=S)N(CC(=O)NC3C=CS(=O)(=O)C3)C2=O)c1 (stereo unspecified) | 6.75%
Cc1ccccc1OCC(=O)Nc1ccc(N2CCN(C(=O)C(C)C)CC2)c(Cl)c1 | 72% (active)
Cn1cc(C2OC(=O)c3ccccc32)c2ccccc21 (stereo unspecified) | 3.47%
CCOc1ccc2c(c1)C(c1ccc(C)cc1)=NNC(c1ccc(C)cc1)=N2 | 85.5% (active)
Cc1cccc(NC(=O)c2cccc(S(=O)(=O)N3CCCC3)c2)n1 | 26.2%
CC[C@]12c3[nH]c4cc(CCC(=O)N(C)C)ccc4c3CCN1C(=O)[C@@H](CC(=O)NCC13CC4CC(CC(C4)C1)C3)C[C@@H]2C(=O)N1CCN(C(=O)C2CC2)CC1 | 1.08%
O=C(Nc1ccn(CCCNCc2ccc3[nH]ccc3c2)c(=O)n1)OCc1ccccc1 | 14.3%
COc1ccc(N=C2C=CC(=O)O2)cc1 | -24.8%
CCOC(=O)C1(O)CC(C)=NN1C(=O)c1cccc(Br)c1 (stereo unspecified) | 5.6%
COc1ccc(N2CCC(CNC(=S)Nc3c(C)cccc3C)C2)cc1 (stereo unspecified) | 80.7% (active)
CC(=O)OC1CCC2C3CCC4=C(CC(F)C(=O)C4)C3CCC12C (stereo unspecified) | 3.99%
COC(=O)C1=CN(C)C=C(C(=O)OC)C1c1ccc(Cl)cc1Cl | -0.162%
CCOc1ccc(C(C)=O)cc1COC(=O)CNC(=O)c1cccs1 | 72.6% (active)
